The entries come from a sample that favours hits as a whole.
TbPYK inhibitor – qHTS of Trypanosoma Brucei Inhibitors | pyruvate kinase (Trypanosoma brucei), Q57TT1 | TbPYK enzyme, Kinase-Glo Plus ATP luminescence, 45 min | Potency, µM (titrated, usually from 76.8 µM), actives largely listed as inhibitors | 0.12% of 410,000 active | AID 624173, 2012; also: nearly all actives have a fitted effect of over 50% in size
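ADP (130 uM final) triggers the TbPYK reaction after compound addition; incubation is 45 min at room temperature. Kinase-Glo Plus is then added and luminescence imaged. Normalized data are fitted to concentration-effect curves.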
LmPK inh – qHTS Assay for Inhibitors of Leishmania Mexicana Pyruvate Kinase (LmPK); Q27686; purified LmPK, Kinase-Glo ATP luminescence, 1 h; Potency, µM (top dose mostly 57.5 µM), usual class: inhibitors; 0.37% of 290,000 active; AID 1721, 2009
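Purified LmPK (0.1 nM) converted ADP (0.1 mM) to ATP with PEP (0.5 mM) in imidazole buffer pH 7.2 with KCl and MgCl2, 1 h at room temperature. ATP was read by Kinase-Glo luminescence; data normalized to uninhibited and no-enzyme controls.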
RE007 growth inh – qHTS Assay for Inhibitors of the HIV-1 protein Vpr | AID 651644, 2012 | Potency, µM (doses to about 92.2 µM), usual class: inhibitors | 0.21% of 360,000 active | S. pombe RE007 Vpr strain, BacTiter-Glo ATP luminescence, 24 h; active = well fitted falling curve with a large enough effect; inconclusive = small, poorly fitted or top-dose-only effect; inactive = no such curve, though single readings can be large or run the other way; also: nearly all actives have a fitted effect of over 50% in size
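Fission yeast RE007 carrying one integrated HIV-1 vpr copy, seeded at OD 0.01 in PMG+AL medium with 23 nL pinned compound. Grown 24 h at 30 degrees; viability read by BacTiter-Glo luminescence after 5 min.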
CHX counter – Cycloheximide Counterscreen for Small Molecule Inhibitors of Shiga Toxin; cell reporter, cycloheximide protein synthesis inhibition counterscreen; max response, %; 12% of 300,000 active; AID 2314, 2010; in the data active = max response mostly above about 13%, no sharp cut-off; inactive = mostly below about 14%; also: read at 38.3 µM for the half of the compounds with a filed dose
Giardia FBPA inh – qHTS Assay for Inhibitors of Fructose-1,6-bisphosphate Aldolase from Giardia Lamblia. purified Giardia FBPA. Potency, µM (series often up to 59.6 µM), most hits filed as inhibitors. 0.71% of 290,000 active; also: nearly all actives have a fitted effect of over 55% in size
Target sequence (A8B2U2 whole entry, looked up): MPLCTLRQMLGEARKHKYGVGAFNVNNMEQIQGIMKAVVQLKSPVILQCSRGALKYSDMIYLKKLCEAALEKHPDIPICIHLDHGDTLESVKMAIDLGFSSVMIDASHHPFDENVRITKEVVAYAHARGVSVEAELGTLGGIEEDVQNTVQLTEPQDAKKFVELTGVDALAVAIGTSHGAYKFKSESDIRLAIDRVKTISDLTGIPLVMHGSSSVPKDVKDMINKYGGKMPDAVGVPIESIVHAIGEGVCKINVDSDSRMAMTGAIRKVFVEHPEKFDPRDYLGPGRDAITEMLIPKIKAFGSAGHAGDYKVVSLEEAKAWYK
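Giardia FBPA (40 nM reagent) was preincubated 10 min at RT with compound (up to 57.5 uM final), then substrate plus GAPDH/TPI/NAD/arsenate coupling system with diaphorase/resazurin was added; resorufin fluorescence (525/598 nm) was read after 20 min.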
Shiga inhibitor – A qHTS for Small Molecule Inhibitors of Shiga Toxin. Vero cells, Shiga toxin protein synthesis inhibition reporter. 9.2% of 290,000 active. inhibition, % at 38.7 µM; in the data active = inhibition mostly above about 28%, no sharp cut-off; inactive = mostly below about 43%
Large screens that a line does not name were inactive. Unless noted, calls follow the shape of the dose curve; as a rule, active = well fitted curve in the direction sought with a large enough effect; inconclusive = small, poorly fitted or top-dose-only effect, or another doubt; inactive = no such curve, though single readings can be large; an effect the other way counts as inactive or inconclusive.

C/C(=N\NC(=O)c1ccccc1O)c1cccs1	LmPK inh 14µM, CHX counter 32, Shiga inhibitor 56
COc1ccc(-c2csc(N(CCCN(C)C)C(=O)c3ccc(OC)c(OC)c3)n2)cc1	none (no result: LmPK inh, CHX counter, Giardia FBPA inh, Shiga inhibitor)
O=[N+]([O-])c1ccc(-c2cnc(SC(c3ccccc3)c3ccccc3)[nH]2)cc1	none
O=C(c1cnccn1)N1CCC2(CC1)CCN(C(c1ccccc1)c1ccccc1)CC2	none (no result: LmPK inh, RE007 growth inh, CHX counter, Shiga inhibitor)
Cc1ccc(/C=N/Nc2ncc(Cl)cc2Cl)s1	CHX counter 34
C[C@H](NC(=O)CNC(=O)[C@@H](NC(=O)[C@H](Cc1ccccc1)NC(=O)CNC(=O)CNC(=O)[C@@H](N)Cc1ccccc1)[C@@H](C)O)C(=O)N[C@@H](CCCN=C(N)N)C(=O)N[C@@H](CCCCN)C(=O)N[C@@H](CO)C(=O)N[C@@H](C)C(=O)N[C@@H](CCCN=C(N)N)C(=O)N[C@@H](CCCCN)C(N)=O	none (no result: TbPYK inhibitor, LmPK inh, RE007 growth inh)
CC(C)Oc1ccc(CNC(=O)c2cnc3sc(N4CCCCC4)nn3c2=O)cc1	none (no result: LmPK inh, RE007 growth inh, CHX counter, Giardia FBPA inh, Shiga inhibitor)
O=C(c1ccccc1)c1cccc(NC(=O)c2ccc(Br)o2)c1	RE007 growth inh inconclusive, CHX counter 39
CC(=O)c1sc(NC(=O)c2ccccc2C)nc1C	CHX counter 47
O=C(Cc1ccccc1)NC1CCSc2ccccc21 (configuration not stated)	none (no result: Giardia FBPA inh)
COc1cccc(CN(C)C(=O)Cc2c[nH]c3ccccc23)c1	CHX counter 20.2 (no result: Giardia FBPA inh)
COC(=O)[C@]1(C)N[C@H](CN(C)C(=O)Nc2ccc(C)cc2)[C@@H]2C(=O)N(C)C(=O)[C@@H]21	none (no result: LmPK inh, CHX counter, Giardia FBPA inh, Shiga inhibitor)
Cn1cc(Br)c(C(=O)Nc2sc3c(c2C(N)=O)CCC3)n1	CHX counter 30, Shiga inhibitor 52
COc1cc(C2C(C#N)=C(N)Oc3cc(C)n(CCN4CCOCC4)c(=O)c32)cc(OC)c1OC (configuration not stated)	CHX counter 41
COc1c(C)cc(C(O)c2ncc(-c3ccc(C(F)(F)F)cc3)[nH]2)cc1C (configuration not stated)	none (no result: LmPK inh, CHX counter, Giardia FBPA inh, Shiga inhibitor)
O=C(Nc1sc2c(c1C(=O)NCc1ccccc1)CCCC2)c1cc(=O)c2cc(Cl)ccc2o1	none (no result: LmPK inh, RE007 growth inh, CHX counter, Giardia FBPA inh, Shiga inhibitor)
CC(C)n1c(-c2ccc(C(C)(C)C)cc2)n[nH]c1=S	TbPYK inhibitor inconclusive, LmPK inh 8.9µM
O=C(NC[C@H](O)c1ccccc1)c1ccccc1	none (no result: TbPYK inhibitor, LmPK inh, RE007 growth inh, CHX counter, Shiga inhibitor)
CCOc1ccc(-c2cc(C(=O)Nc3cc(OC)c(OC)c(OC)c3)[nH]n2)c(C)c1	none (no result: LmPK inh, CHX counter, Giardia FBPA inh, Shiga inhibitor)
COc1ccc(OCCCSc2ncccn2)cc1	CHX counter 39, Shiga inhibitor 104
CCCc1ccc2oc(C(=O)N3CCC(O)CC3)c(C)c2c1	CHX counter 44, Shiga inhibitor 70
CCc1cccc2sc(N3CCN(C(=O)C4CC4)CC3)nc12	none (no result: LmPK inh, RE007 growth inh, CHX counter, Giardia FBPA inh, Shiga inhibitor)
COc1ccnc(CS(=O)c2nc3ccc(OC(F)F)cc3[nH]2)c1OC (configuration not stated)	none (no result: LmPK inh, RE007 growth inh, CHX counter, Shiga inhibitor)
COc1ccc(C(=O)Nc2ccccc2C(=O)N/N=C/c2ccco2)cc1	TbPYK inhibitor inconclusive, LmPK inh 25µM, RE007 growth inh 18µM, CHX counter 41, Shiga inhibitor 55
COc1cc(OC)cc(C(=O)NCCOc2ccccc2)c1	CHX counter 31, Shiga inhibitor 77
CCCOc1ccc(C(=O)Nc2ccc(N(C)C)cc2)cc1	CHX counter 47, Shiga inhibitor 141
CCOCCCNC(=O)c1cc2c(s1)-c1ccccc1SC2	TbPYK inhibitor inconclusive, Shiga inhibitor 63
CN(Cc1ccccc1)C(=O)c1ccc(CSc2nc3cccnc3n2Cc2ccccc2)cc1	none (no result: LmPK inh, RE007 growth inh, CHX counter, Giardia FBPA inh, Shiga inhibitor)
CC(=O)Nc1nc(-c2ccc3ccccc3c2)cs1	CHX counter 38, Shiga inhibitor 87
O=C(NCCCc1ccccc1)C1CC1	none (no result: LmPK inh, CHX counter, Giardia FBPA inh, Shiga inhibitor)
Cc1cc(OCCCC(=O)N2CCCCC2)cc(C)c1Cl	CHX counter 13, Shiga inhibitor 32
Cc1ccc(NC(=S)Nc2cc(-c3ccccc3)[nH]n2)cc1Cl	CHX counter 13, Shiga inhibitor 48
COC(=O)c1cc2oc3ccccc3c2n1Cc1c(C)cc(C)cc1C	none (no result: LmPK inh, RE007 growth inh, CHX counter, Giardia FBPA inh, Shiga inhibitor)
COc1ccc(NC(=O)c2cc(F)c(F)cc2Cl)cc1Cl	CHX counter 46, Shiga inhibitor 50
Cc1csc(SCc2nnc(-c3ccccc3Br)o2)n1	CHX counter 48.0, Shiga inhibitor 77.6
COc1ccccc1N1CCN(C2CCCN(C(=O)CN3CCCC3=O)C2)CC1 (configuration not stated)	none (no result: Giardia FBPA inh)
O=C(Nc1ccc(OC(F)F)cc1)Nc1cccc(C(F)(F)F)c1	CHX counter 12
O=C(NC(=S)N1CCN(Cc2ccc3c(c2)OCO3)CC1)c1ccc(Cl)cc1	CHX counter 14.9
C=CCNC(=S)NNC(=O)COc1ccc(Br)cc1	TbPYK inhibitor inconclusive
Cc1cc2occ(CC(=O)NNC(=O)c3ccccc3)c2cc1C	CHX counter 9.9 (no result: Giardia FBPA inh)
Cc1cc(NC(=O)CCN2C(=O)C3C4CCC(C4)C3C2=O)cc(C)c1Br (configuration not stated)	none
Cc1cccn2c(=O)c3cc(C(=O)NC4CCCC4)sc3nc12	CHX counter 19 (no result: Giardia FBPA inh)
COc1ccc(C(=O)CCNc2cccc(Cl)c2)cc1	none
CSc1ccc(/C=C(\NC(=O)c2ccc(C)cc2)C(=O)Nc2cccc(C)c2)cc1	none
CN(c1ccccc1)S(=O)(=O)c1cccc(NC(=O)CCNC(=O)c2ccc([N+](=O)[O-])cc2)c1	none (no result: LmPK inh, CHX counter, Giardia FBPA inh, Shiga inhibitor)
CCc1ccc(N2C(=O)NC(=O)/C(=C\c3cccn3CCOc3ccc(C(C)C)cc3)C2=O)cc1	CHX counter 73, Shiga inhibitor active
CCCC(=O)Nc1cc(-c2nc3cccnc3s2)ccc1C	none (no result: LmPK inh, RE007 growth inh, CHX counter, Giardia FBPA inh, Shiga inhibitor)
Cn1c(SCCOc2ccccc2F)nc2ccccc2c1=O	none
